# This is a sample that favours compounds with a hit; in the whole collection about 0.5% have one here.
# E coli growth-1 = reduces bacterial viability in AddAB counter-screen. E. coli V3065 growth, OD600 absorbance, 18 h. inhibition, % at 11.9 µM. 330,000 tested, 0.27% active. AID 449728;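 active = inhibition above the campaign's mean inhibition across all tested compounds plus 3 SD, cut at about 9.9% in these data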;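 also: uninfected addAB+ strain grown without phage in ampicillin broth; 0% = DMSO wells and 100% = ciprofloxacin 0.95 µg/ml wells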
# E coli growth-2 = blocks Escherichia coli growth; OD600, 23 h; hits give low values; OD600 absorbance (concentration not given with the values); 330,000 tested, 0.21% active; AID 1053175;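 active = OD600 absorbance below the run mean of sample wells minus 3.6 SD, in any replicate, cut at about 0.56 in these data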
# AddAB inh = less growth of phage-infected E. coli with AddAB. E. coli expressing H. pylori AddAB, absorbance growth. inhibition, % at 11.9 µM. 330,000 tested, 0.29% active; in the data active = inhibition above about 12%;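 also: 0% = vehicle wells of infected cells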
# phage Ecoli inh = E. coli growth loss with phage present. growth absorbance. inhibition, % at 11.9 µM. 360,000 tested, 0.26% active; in the data active = inhibition above about 11%
# Tat transport = blocks Tat-dependent protein export in E. coli; E. coli MC4100 TorA-mCherry Tat export, fluorescence; inhibition, % at 10 µM; 340,000 tested, 0.036% active;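 active = mean replicate inhibition at least 50% and at least half of replicates individually reaching 50%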;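 also: exported cargo escapes ClpAP degradation while cytoplasmic cargo is degraded and loses fluorescence; 0% = median of neutral control wells and 100% = median of NaSCN control wells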
# AddAB confirm = confirmation screen: growth loss of phage-infected E. coli expressing H. pylori AddAB | shares compounds with AddAB inh | 880 tested, 64% active | E. coli V3065 expressing H. pylori AddAB, T4 phage, OD; T4 phage with gene 2 nonsense mutations | AID 488942 | inhibition, % at 11.9 µM;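 active = mean inhibition above a set limit taken from the earlier primary screen, cut at about 13% in these data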;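 also: higher means less bacterial growth since AddAB block lets phage replicate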
# RecBCD counter = AddAB counter-screen: growth loss of RecBCD+ E. coli infected with mutant T4 phage; inhibition, % at 11.9 µM; AID 488955; E. coli V66 + mutant T4 phage, OD growth; 880 tested, 73% active; shares compounds with AddAB inh;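 active = mean inhibition above the mean of solvent-only control wells plus 3 SD, cut at about 4% in these data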;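 also: optical density read after an 18 h incubation at 37 °C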
# bact viab count = reduces bacterial viability, AddAB inhibitor counter-screen; shares compounds with AddAB inh; absorbance (AddAB counterscreen); inhibition, % at 11.9 µM; 880 tested, 35% active; AID 488956; in the data active = inhibition above about 25%
# * = called active by the depositor; · = not tested or not shown.
SMILES,E coli growth-1,E coli growth-2,AddAB inh,phage Ecoli inh,Tat transport,AddAB confirm,RecBCD counter,bact viab count
COc1ccc(S(=O)(=O)N2CCOC2CNC(=O)C(=O)NCCc2ccccc2)cc1OC (stereo unspecified),-1.9,0.786,-2.2,1.4,-9.2,·,·,·
CC1(C(=O)N/N=C/c2ccccc2)CC1(Br)Br (stereo unspecified),97.4*,·,97.0*,-3.4,1.5,-1.8,-0.5,-3.8
CCCCCC(=O)Nc1cccc(C2=NOC3(C2)CC(C(N)=O)N(C(=O)CCCCC)C3)c1 (stereo unspecified),·,0.69,·,·,·,·,·,·
Cc1nc(C)c(C(=O)Nc2cccc(Cl)c2)o1,-1.8,0.645,1.4,2.4,9.3,·,·,·
COc1ccccc1C=NNC(=S)Nc1cccnc1,·,0.675,·,·,·,·,·,·
COc1cccc(/C=N/NC(=O)N/N=C/c2cccc(OC)c2O)c1O,12.4*,·,15.3*,10.9,-4.8,12.1,11.4*,8.6
COC(=O)c1sc2ccccc2c1N,21.2*,0.699,35.4*,2.2,0.6,1.6,-0.8,-1.2
CCOc1ccc(Cc2onc3c2C(=O)CCC3)cc1OCC,96.9*,0.706,98.6*,2.8,6.0,-1.2,0.1,-0.1
O=C(COC(=O)C1CCN(S(=O)(=O)c2ccc3c(c2)OCCO3)CC1)NC1CCCCC1,2.8,0.678,0.2,1.9,2.2,·,·,·
CCCC(=O)NC(c1ccccc1Cl)c1ccc2cccnc2c1O (stereo unspecified),34.7*,·,33.9*,25.9*,1.8,29.4*,27.0*,25.7*
O=C(COc1ccc(Cl)cc1[N+](=O)[O-])NC1CCCCC1,20.3*,0.723,35.5*,2.7,2.6,-3.4,1.8,-3.4
O=C(COc1ccccc1)NN=Cc1ccc([N+](=O)[O-])o1,·,0.552,·,·,·,·,·,·
CCOc1ccc(Cc2onc3c2C(=O)CC(C)(C)C3)cc1OCC,2.3,0.678,1.9,1.5,5.6,·,·,·
O=C(COC(=O)c1ccccc1NC(=O)c1ccco1)NCC1CCCCC1,97.5*,0.682,97.0*,0.0,-6.0,-1.7,1.6,-0.4
Cc1ccc(-n2c(-c3ccc(Br)cc3)c[n+]3c2CCc2ccc4cccnc4c2-3)cc1,24.3*,0.491*,30.9*,5.4,-8.2,76.2*,5.5*,20.6
COc1ccc(Cc2nnc(NN)[nH]c2=O)cc1OC,92.7*,0.0805*,97.2*,0.4,11.5,98.8*,11.5*,96.6*
O=C(CCN1C(=O)/C(=C\c2ccccc2)SC1=S)NNC(=O)c1ccccc1O,9.4,0.718,15.6*,8.0,11.7,3.5,5.0*,4.3
Cc1c(OC(C)C(=O)NCC(O)c2ccccc2)ccc2c3c(c(=O)oc12)CCC3 (stereo unspecified),28.2*,0.683,33.9*,0.9,2.4,-5.8,-0.5,-2.6
O=C(N/N=C/c1ccc([N+](=O)[O-])o1)C1CCCC1,9.2,·,12.4*,8.3,-5.0,73.9*,5.0*,13.3
CCCCOc1ccc(Cc2cnc(N)nc2N)cc1,11.9*,0.337*,13.8*,10.0,-16.4,13.1*,9.2*,6.6
O=C(N/N=C/c1ccc([N+](=O)[O-])o1)C(O)c1ccccc1 (stereo unspecified),15.3*,·,86.4*,10.8,-20.2,96.4*,10.6*,29.2*
CC1=NN(C(=O)c2ccc(Cn3cc(Br)c([N+](=O)[O-])n3)o2)C(O)(C(F)(F)F)C1 (stereo unspecified),7.8,0.665,18.3*,9.1,-2.8,8.0,2.5,5.1
CCn1cc(S(=O)(=O)c2ccc(C)cc2)c(=O)c2cc(F)c(N3CCN(C)CC3)cc21,-1.3,0.692,-1.7,0.9,4.8,·,·,·
CC(=O)NC(c1cc(Cl)c2cccnc2c1O)C1CC1 (stereo unspecified),2.9,0.683,-0.5,6.4,-0.4,·,·,·
CC(C)c1ccc(NC(=S)NC2CCCCCC2)cc1,86.5*,0.701,97.7*,0.6,-4.5,-3.6,0.8,0.9
SMILES,E coli growth-1,E coli growth-2,AddAB inh,phage Ecoli inh,Tat transport,AddAB confirm,RecBCD counter,bact viab count
COc1ccc(C2CC=C(C(=O)O)C(c3cccc(Cl)c3)N2S(=O)(=O)c2ccc(C)cc2)cc1OC (stereo unspecified),·,0.668,·,·,·,·,·,·
O=C(Nc1cccc(Cl)c1)Nc1ccc2c(c1)OCO2,5.7,0.53*,5.3,7.0,4.6,·,·,·
O=C(NC(=S)NNC(=O)c1ccccc1O)c1ccco1,2.5,0.373*,14.2*,5.7,-1.4,16.6*,17.3*,37.2*
Cc1ccc(-c2noc(N=O)c2NO)cc1,18.9*,0.613,24.0*,4.9,-14.6,33.1*,7.9*,31.2*
COc1ccc(S(=O)(=O)N/N=C\c2ccc([N+](=O)[O-])o2)c(OC)c1,23.8*,·,30.3*,9.6,-21.1,100.2*,8.3*,39.7*
CCOC(=O)C1C2COc3ccccc3C2N2C(=O)N(c3ccc(F)cc3)C(=O)[C@@]12C (stereo partly specified),·,0.687,·,·,·,·,·,·
COc1ccc(-n2c(Cc3cccn3C)nnc2SCC(=O)Nc2nc(C)cs2)cc1,8.8,0.729,15.4*,3.3,27.4,-1.1,-0.9,-2.4
CCC(C)C1CN(C(C)CN2CCCC2CN2C(N)=NCC2CC(C)C)C(=N)N1CCc1ccc(Cl)c(Cl)c1 (stereo unspecified),·,0.611,·,·,·,·,·,·
CCCCOC(=O)C(C)Oc1ccc(=O)n(-c2ccccc2)n1 (stereo unspecified),4.8,0.765,20.9*,1.6,-2.6,4.2,1.4,-3.0
COc1ccc(C(NC(=O)C(C)C)c2ccc3cccnc3c2O)cc1 (stereo unspecified),26.0*,0.586,25.9*,24.6*,26.7,25.8*,24.0*,18.5
Cc1ccc(/C=N/NC(=O)CSc2nnc(-c3ccc(Cl)cc3)n2-c2ccc(Cl)cc2)o1,13.4*,·,7.4,10.7,-0.7,·,·,·
O=C(Oc1ccc(Cl)c2cccnc12)c1cccc([N+](=O)[O-])c1,-1.6,0.507*,2.9,0.4,5.2,·,·,·
CCCCC(=O)O[C@H]1CC[C@H]2[C@@H]3CCc4cc(O)ccc4[C@H]3CC[C@]12C,-0.9,·,97.0*,3.9,2.9,2.9,0.1,-1.1
O=S(=O)(Nc1nccs1)c1ccc(Br)cc1,0.6,0.638,4.0,4.3,-4.2,·,·,·
O=C(CSc1ccsc1[N+](=O)[O-])NCc1ccco1,21.3*,0.681,30.1*,7.5,-8.0,51.8*,5.0*,25.7*
CCCOc1ccc(CCC(=O)NN=Cc2ccco2)cc1,·,0.65,·,·,·,·,·,·
Oc1[nH]c2ccccc2c1C=Nc1nccs1,·,0.64,·,·,·,·,·,·
O=C(Nc1nc(-c2cccs2)cs1)c1ccc([N+](=O)[O-])o1,6.5,0.515*,13.0*,10.1,-19.3,84.9*,7.5*,13.0
CCN(CC)CCCNC(=O)c1cn(CC)c2cc(N3CCN(C(=O)c4ccco4)CC3)c(F)cc2c1=O,97.9*,0.0645*,97.4*,1.1,19.9,100.2*,88.0*,101.2*
CC(=NO)C(=O)NCCCn1ccnc1,·,0.643,·,·,·,·,·,·
Cc1ccc(NC(=O)COC(=O)C2CCN(c3ccc(C(F)(F)F)cn3)CC2)cc1C,52.5*,0.707,96.1*,6.2,9.4,-3.6,-1.7,-3.2
COc1ccccc1C(=O)NCC(=O)NN=Cc1cn[nH]c1-c1ccccc1,·,0.682,·,·,·,·,·,·
CC(C)(C)C1COC(=O)CCCC=CCC(CC(=O)N(CCO)Cc2ccccc2)C(=O)N1 (stereo unspecified),·,0.692,·,·,·,·,·,·
COc1ccc(N=C2SC(=Cc3ccc(C)o3)C(=O)N2CC(C)C)cc1,·,0.727,·,·,·,·,·,·
